The record followed here is the supplement of paper PMC10646978.

Conditions in all cases: modulator concentration 10 µM
The test system of test [1] is RAW-Dual (murine macrophage reporter line). Briefly: NF-kB reporter (SEAP) activity fold change vs agonist alone; higher = enhanced NF-kB activity. The essentials:
(§1)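 Overnight stimulation with a PRR agonist followed pre-incubation for 1 hour at 37 °C with compound at 10 μM final. This was done in RAW-Dual murine macrophage reporter cells seeded at 50 000 per well in 384-well plates. NF-κB (SEAP, QUANTI-Blue absorbance at 620 nm) and IRF (Lucia luciferase, QUANTI-Luc luminescence) were read from the supernatant. Each reporter's fold change relative to the mean agonist-only control on the same plate was averaged over replicate plates.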

Test [2] shares this test system. Put plainly: IRF reporter (Lucia luciferase) activity fold change vs agonist alone; higher = enhanced IRF activity. The procedure, abridged:
as §1

For test [3] the test system is unchanged. Briefly: viability score (confluency relative to resting cells, overnight) (fraction); higher = more viable, active = viable (0.7 or more). The procedure, abridged: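 RAW-Dual macrophages in 384-well plates were incubated overnight with compound, final concentration 10 μM. Confluency images from IncuCyte were processed in IncuCyte software into two masks covering all imaged wells. The viability score is each well's confluency relative to resting cells, and a compound met the cutoff when both masks exceeded 70% of resting cells.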

Setting [4] is: agonist: CpG ODN 1826 0.5 ug/mL.

± gives the standard deviation.

For the compound `O=C(NN=Cc1c(O)ccc2ccccc12)c1ccccc1`, the results for the NF-kB reporter in test [1] (setting [4]), in test [1] (agonist: LPS 0.1 ug/mL) and in test [1] (agonist: MPLA […]) were 1.48 ± 0.12, 1.19 ± 0.08 and 1.12 ± 0.054, respectively. Further, the results for the IRF reporter in test [2] (agonist: 3'3'-cGAMP 10 ug/mL), in test [2] (agonist: LPS 0.1 ug/mL) and in test [2] (agonist: MPLA […]) were 0.752 ± 0.11, 1.23 ± 0.077 and 1.14 ± 0.12, respectively. For the same compound, the viability score in test [3] was 0.979 (active).
On to `CC1CCc2c(oc3ccc(NS(=O)(=O)c4ccc(F)cc4)cc23)C1` (stereo not given), for which the NF-kB reporter in test [1] (setting [4]) was determined as 0.607 ± 0.1; in test [1] (agonist: LPS 0.1 ug/mL) it was 0.626 ± 0.075; in test [1] (agonist: MPLA […]), 0.918 ± 0.032. For the same compound, the IRF reporter in test [2] (agonist: 3'3'-cGAMP 10 ug/mL) was 0.853 ± 0.035; in test [2] (agonist: LPS 0.1 ug/mL) it was 0.643 ± 0.11; in test [2] (agonist: MPLA […]), 1.76 ± 0.23. Besides, the viability score in test [3] was 0.144 (inactive).
`Cc1nnc(NN=Cc2ccc(O)c([N+](=O)[O-])c2)[nH]c1=O`: the NF-kB reporter in test [1] (setting [4]) stood at 1.07 ± 0.14; in test [1] (agonist: LPS 0.1 ug/mL), 1.01 ± 0.097; in test [1] (agonist: MPLA […]) it was 1.03 ± 0.035. Also, the IRF reporter in test [2] (agonist: 3'3'-cGAMP 10 ug/mL) is 0.98 ± 0.045; in test [2] (agonist: LPS 0.1 ug/mL), 0.979 ± 0.14; in test [2] (agonist: MPLA […]), 1.01 ± 0.25. Moreover, the viability score in test [3] was 0.992 (active).
`O=C(Nc1ccc([N+](=O)[O-])cc1Cl)c1cccnc1`: the results for the NF-kB reporter in test [1] (setting [4]), in test [1] (agonist: LPS 0.1 ug/mL) and in test [1] (agonist: MPLA […]) were 0.871 ± 0.26, 0.96 ± 0.11 and 0.982 ± 0.16, respectively. The IRF reporter in test [2] (agonist: 3'3'-cGAMP 10 ug/mL) is 0.958 ± 0.061; in test [2] (agonist: LPS 0.1 ug/mL) it was 1.06 ± 0.23; in test [2] (agonist: MPLA […]) it was 1.33 ± 0.37. For the same compound, the viability score in test [3] is 0.996 (active).
Take `O=C(NCCCCNC(=O)c1cncc(Br)c1)c1cncc(Br)c1`: the figures for the NF-kB reporter in test [1] (setting [4]), in test [1] (agonist: LPS 0.1 ug/mL) and in test [1] (agonist: MPLA […]) were 0.947 ± 0.053, 0.973 ± 0.095 and 0.907 ± 0.075, respectively. The IRF reporter was found to be 0.946 ± 0.038 in test [2] (agonist: 3'3'-cGAMP 10 ug/mL), 1.37 ± 0.093 in test [2] (agonist: LPS 0.1 ug/mL) and 1.16 ± 0.24 in test [2] (agonist: MPLA […]). Besides, the viability score in test [3] was 0.991 (active).
`COc1cc(NC(=O)NCc2nc(C)cc(N3CCOCC3)n2)cc(OC)c1`: the NF-kB reporter in test [1] (setting [4]) turned out to be 1.33 ± 0.32; in test [1] (agonist: LPS 0.1 ug/mL) it was 1.04 ± 0.053; in test [1] (agonist: MPLA […]), 1.07 ± 0.11. For the same compound, the IRF reporter turned out to be 0.886 ± 0.031 in test [2] (agonist: 3'3'-cGAMP 10 ug/mL), 1.15 ± 0.14 in test [2] (agonist: LPS 0.1 ug/mL) and 1.09 ± 0.11 in test [2] (agonist: MPLA […]). For the same compound, the viability score in test [3] is 0.982 (active).
For the compound `COC(=O)c1cc(NC(=O)c2cc(OC)c(OC)cc2[N+](=O)[O-])cc(C(=O)OC)c1`, the NF-kB reporter was found to be 0.99 ± 0.1 in test [1] (setting [4]), 1.03 ± 0.057 in test [1] (agonist: LPS 0.1 ug/mL) and 0.913 ± 0.074 in test [1] (agonist: MPLA […]). Further, the IRF reporter in test [2] (agonist: 3'3'-cGAMP 10 ug/mL) turned out to be 0.999 ± 0.063; in test [2] (agonist: LPS 0.1 ug/mL), 1.59 ± 0.19; in test [2] (agonist: MPLA […]) it was 1.22 ± 0.091. Further, the viability score in test [3] is 1.01 (active).
In the case of `CC(C)CNC(=O)C(=O)Nc1ccc(C(C)C)cc1`, the NF-kB reporter in test [1] (setting [4]) amounted to 1.03 ± 0.12; in test [1] (agonist: LPS 0.1 ug/mL), 0.931 ± 0.11; in test [1] (agonist: MPLA […]), 1.01 ± 0.038. Also, the IRF reporter in test [2] (agonist: 3'3'-cGAMP 10 ug/mL) is 0.989 ± 0.15; in test [2] (agonist: LPS 0.1 ug/mL), 0.959 ± 0.052; in test [2] (agonist: MPLA […]), 0.958 ± 0.093. For the same compound, the viability score in test [3] is 1 (active).
Consider `CN(C)CCNC(=S)NC(=O)C12CCC3CC(CC(C3)C1)C2`, for which the values for the NF-kB reporter in test [1] (setting [4]), in test [1] (agonist: LPS 0.1 ug/mL) and in test [1] (agonist: MPLA […]) were 0.978 ± 0.1, 1 ± 0.094 and 0.982 ± 0.062, respectively. The figures for the IRF reporter in test [2] (agonist: 3'3'-cGAMP 10 ug/mL), in test [2] (agonist: LPS 0.1 ug/mL) and in test [2] (agonist: MPLA […]) were 0.994 ± 0.033, 1.5 ± 0.17 and 1.07 ± 0.068, respectively. Besides, the viability score in test [3] is 1.01 (active).
Regarding `CC(=O)N1CCN(c2ccc(OC[C@H]3CO[C@](Cn4ccnc4)(c4ccc(Cl)cc4Cl)O3)cc2)CC1`, the NF-kB reporter in test [1] (setting [4]) amounted to 0.723 ± 0.072; in test [1] (agonist: LPS 0.1 ug/mL), 1.06 ± 0.071; in test [1] (agonist: MPLA […]) it was 1.03 ± 0.025. In addition, the IRF reporter in test [2] (agonist: 3'3'-cGAMP 10 ug/mL) was 0.925 ± 0.094; in test [2] (agonist: LPS 0.1 ug/mL), 1.07 ± 0.15; in test [2] (agonist: MPLA […]) it was 1.07 ± 0.27. Moreover, the viability score in test [3] is 1 (active).
On to `Cn1cnc2c(F)c(Nc3ccc(Br)cc3Cl)c(C(=O)NOCCO)cc21`, for which the NF-kB reporter turned out to be 0.288 ± 0.015 in test [1] (setting [4]), 0.124 ± 0.0099 in test [1] (agonist: LPS 0.1 ug/mL) and 0.183 ± 0.013 in test [1] (agonist: MPLA […]). Besides, the IRF reporter in test [2] (agonist: 3'3'-cGAMP 10 ug/mL) was determined as 0.852 ± 0.061; in test [2] (agonist: LPS 0.1 ug/mL), 3.68 ± 0.24; in test [2] (agonist: MPLA […]), 2.42 ± 0.19. Moreover, the viability score in test [3] is 0.684 (inactive).
Turning to `O=C1c2ccccc2C(=O)C1c1ccccc1`, the NF-kB reporter worked out at 1.36 ± 0.21 in test [1] (setting [4]), 1.01 ± 0.085 in test [1] (agonist: LPS 0.1 ug/mL) and 1.32 ± 0.15 in test [1] (agonist: MPLA […]). For the same compound, the IRF reporter in test [2] (agonist: 3'3'-cGAMP 10 ug/mL) was found to be 0.856 ± 0.03; in test [2] (agonist: LPS 0.1 ug/mL), 1.18 ± 0.1; in test [2] (agonist: MPLA […]) it was 0.968 ± 0.14. Besides, in test [3], the viability score is 0.996 (active).
On to `COc1ccc(Nc2nc(Nc3ccc4ncccc4c3)nc(N3CCOCC3)n2)cc1`, for which the NF-kB reporter was found to be 0.279 ± 0.013 in test [1] (setting [4]), 1.36 ± 0.11 in test [1] (agonist: LPS 0.1 ug/mL) and 2.85 ± 0.15 in test [1] (agonist: MPLA […]). For the same compound, the IRF reporter is 0.34 ± 0.015 in test [2] (agonist: 3'3'-cGAMP 10 ug/mL), 1.61 ± 0.24 in test [2] (agonist: LPS 0.1 ug/mL) and 2.74 ± 0.57 in test [2] (agonist: MPLA […]). The viability score in test [3] was 0.904 (active).
As for `CC(=O)Nc1ccc(NC(=O)COc2ccc(Br)c(C)c2)cc1`, the NF-kB reporter came to 0.902 ± 0.15 in test [1] (setting [4]), 1.09 ± 0.097 in test [1] (agonist: LPS 0.1 ug/mL) and 0.95 ± 0.087 in test [1] (agonist: MPLA […]). Moreover, the IRF reporter turned out to be 0.997 ± 0.026 in test [2] (agonist: 3'3'-cGAMP 10 ug/mL), 1.27 ± 0.36 in test [2] (agonist: LPS 0.1 ug/mL) and 1.22 ± 0.17 in test [2] (agonist: MPLA […]). Besides, the viability score in test [3] was 1.01 (active).
As to `O=c1c(O)c(-c2ccc(O)cc2O)oc2cc(O)cc(O)c12`, the NF-kB reporter amounted to 1.03 ± 0.28 in test [1] (setting [4]), 1.1 ± 0.066 in test [1] (agonist: LPS 0.1 ug/mL) and 1.01 ± 0.085 in test [1] (agonist: MPLA […]). For the same compound, the values for the IRF reporter in test [2] (agonist: 3'3'-cGAMP 10 ug/mL), in test [2] (agonist: LPS 0.1 ug/mL) and in test [2] (agonist: MPLA […]) were 0.739 ± 0.027, 1.11 ± 0.21 and 1.14 ± 0.14, respectively. In test [3], the viability score was 1 (active).
